Source: PubChem BioAssay (The Scripps Research Institute Molecular Screening Center)
Fam108B counter: mouse Fam108B serine hydrolase inhibitors, primary screen, counter-screen for RBBP9 inhibitor project, biochemical, fluorescence polarization. recombinant Fam108B, FP-Rh probe fluorescence polarization. inhibition, % at 9.51 µM. actives 0.33% (n = 300,000);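 active = inhibition above the screen mean inhibition plus 3 SD, computed separately per campaign, cut at about 18% in these data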;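 also: inhibitors lower polarization as less probe binds the enzyme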
PME-1 inh: PME-1 inhibitors via competitive probe labeling, primary screen, biochemical, fluorescence polarization, FP-Rh probe, HTS | Protein phosphatase methylesterase 1 (Homo sapiens), Q9Y570 | recombinant PME-1 | inhibition, % at 5.9 µM | actives 0.53% (n = 320,000) | AID 2130, 2009;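 active = inhibition above the campaign mean of all compounds plus 3 SD, cut at about 26% in these data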;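 also: competitive labeling of PME-1 active site by serine hydrolase directed probe; inhibitors block probe labeling so polarization falls and inhibition rises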
Target sequence (Q9Y570 whole entry, looked up): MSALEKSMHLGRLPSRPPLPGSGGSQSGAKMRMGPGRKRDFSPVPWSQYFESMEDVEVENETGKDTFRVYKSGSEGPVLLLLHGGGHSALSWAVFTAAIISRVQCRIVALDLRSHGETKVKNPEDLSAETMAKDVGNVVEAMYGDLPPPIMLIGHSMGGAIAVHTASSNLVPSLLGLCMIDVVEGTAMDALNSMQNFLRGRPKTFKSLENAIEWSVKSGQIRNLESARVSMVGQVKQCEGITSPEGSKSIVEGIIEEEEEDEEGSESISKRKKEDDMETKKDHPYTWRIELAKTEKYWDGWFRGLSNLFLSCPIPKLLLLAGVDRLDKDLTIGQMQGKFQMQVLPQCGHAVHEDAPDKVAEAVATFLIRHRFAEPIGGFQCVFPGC
LYPLA2 inh: LYPLA2 inhibitors, primary screen, counter-screen for PME1 inhibitor project, biochemical, fluorescence polarization, FP-Rh probe ABPP; Acyl-protein thioesterase 2 (Homo sapiens), O95372; recombinant LYPLA2; inhibition, % at 5.9 µM; actives 0.38% (n = 320,000);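 active = inhibition above the screen-wide mean plus 3 SD, limit set per campaign, cut at about 26% in these data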
Target sequence (O95372 whole entry, looked up): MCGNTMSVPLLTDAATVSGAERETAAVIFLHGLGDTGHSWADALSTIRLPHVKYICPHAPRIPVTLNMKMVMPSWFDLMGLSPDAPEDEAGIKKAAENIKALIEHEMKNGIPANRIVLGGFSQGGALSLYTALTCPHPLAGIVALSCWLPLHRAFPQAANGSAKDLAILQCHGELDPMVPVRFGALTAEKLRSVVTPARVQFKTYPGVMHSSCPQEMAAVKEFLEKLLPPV
PP1 inh: PP1-alpha phosphatase inhibitors, primary screen, counter-screen for PP5 inhibitor project, biochemical, fluorescence, OMFP substrate, single point | purified PP1alpha | inhibition, % at 6.7 µM | actives 0.9% (n = 320,000) | Serine/threonine-protein phosphatase PP1-alpha catalytic subunit (Homo sapiens), P62136;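 active = inhibition above the mean inhibition of all tested compounds plus 3 SD, computed separately for each screening campaign, cut at about 15% in these data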
LYPLA1 inh: LYPLA1 inhibitors, primary screen, counter-screen for PME1 inhibitor project, biochemical, fluorescence polarization, FP-Rh probe ABPP; inhibition, % at 5.9 µM; actives 0.16% (n = 320,000); recombinant LYPLA1; Acyl-protein thioesterase 1 (Homo sapiens), O75608;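 active = inhibition above the mean of all tested compounds plus 3 SD, set per campaign, cut at about 14% in these data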;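 also: inhibitors block serine hydrolase probe labeling of LYPLA1 so polarization falls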
PP5 primary: PP5 phosphatase inhibitors, primary screen, biochemical, fluorescence. purified PP5c, OMFP substrate fluorescence. actives 0.18% (n = 320,000). inhibition, % at 6.7 µM. AID 1987, 2009;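 active = inhibition above the campaign's mean inhibition across all tested compounds plus 3 SD, cut at about 9.5% in these data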
PP1 confirm: PP1 phosphatase inhibitors, confirmation, biochemical, fluorescence, OMFP substrate, triplicate. shares compounds with PP1 inh. purified PP1alpha. inhibition, % at 6.7 µM. actives 52% (n = 1,900). AID 2358, 2010;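 active = mean PP1 inhibition above a set limit taken from the earlier primary screen, cut at about 15% in these data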
PP5 counter: PP5 phosphatase inhibition by PP1 hits, confirmation, counter-screen for PP1 inhibitor project, biochemical, fluorescence, triplicate; shares compounds with PP1 inh; purified PP5c, OMFP fluorescence; inhibition, % at 6.7 µM; actives 4% (n = 1,900);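 active = mean PP5 inhibition over triplicate wells above about 9.5% taken from the earlier PP1 screen, limit read from the data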
Of the large screens only hits and unclear results are named; the others gave an inactive call (follow-up assays come after a bar, where shown). Hits are enriched below; roughly 1.8% of the tested compounds scored in any of these assays.

CS(=O)(=O)c1ccc(Cl)c(NC(=O)CSc2nc3ccccc3c(=O)n2Cc2ccco2)c1	none
Cc1ccc(NC(=O)CN2C(=O)NC3(CCCCCC3)C2=O)cc1Cl	none (no result: Fam108B counter)
Cc1cc(N2C(=O)C(O)=C(C(=O)c3ccc(C)o3)C2c2ccc([N+](=O)[O-])cc2)no1 (stereo unspecified)	PP1 inh 18.3 | PP1 confirm inactive | PP5 counter inactive
CCOc1cc(C2C(C(=O)c3ccc(C)o3)=C(O)C(=O)N2CCc2ccccc2)ccc1O (stereo unspecified)	PP1 inh 32.7 | PP1 confirm 37.7 | PP5 counter inactive
Cc1cc(C(=O)Cn2nc(C(=O)O)c3ccccc3c2=O)c(C)n1CCc1ccc(F)cc1	PP1 inh 23.7 | PP1 confirm 22.5 | PP5 counter inactive
O=C(c1ccccc1)N1CCc2ccccc21	none
CCOC(=O)c1c(S(=O)(=O)NCCCc2ccco2)c(C)n(C)c1C	none
COc1ccc(NC(=O)CSc2nc3nc(C)cc(C)c3c(=O)[nH]2)cc1	PP1 inh 77.5 | PP1 confirm inactive | PP5 counter inactive
CCC1CCCCN1S(=O)(=O)c1ccc(C(=O)Nc2nnc(C3CC3)o2)cc1 (stereo unspecified)	PP1 inh 23 | PP1 confirm 26 | PP5 counter inactive
COc1ccc(N2CCN(C(=O)C3CCCN(S(=O)(=O)c4ccc(F)cc4)C3)CC2)cc1 (stereo unspecified)	none
CN1C(=O)C2(OCC(CO)([N+](=O)[O-])CO2)c2ccccc21 (stereo unspecified)	none
Cc1cnc(NC(=O)CSc2nnc3ncccn23)s1	PP1 inh 22 | PP1 confirm inactive | PP5 counter inactive
COc1cc(/C=C2\SC(N)=NC2=O)ccc1OCC(=O)Nc1ccc(C)cc1	PP1 inh 21 | PP1 confirm 18 | PP5 counter inactive
COc1ccc(C(=O)COC(=O)c2cc(C)no2)c(OC)c1	none (no result: Fam108B counter)
Cc1cc(C(=O)N2CCN(Cc3ccc4c(c3)OCO4)CC2)on1	none
NNC(=O)c1ccc(COc2ccc3ccccc3c2)cc1	PP1 inh 21 | PP1 confirm inactive | PP5 counter inactive
CC(=O)NC1C(=O)N(CCN2CCOCC2)c2ccc(Br)cc21 (stereo unspecified)	PP1 inh 38.3 | PP1 confirm 38.0 | PP5 counter inactive
COc1ccc(OC)c(N(CC(=O)N2CCOCC2)S(C)(=O)=O)c1	none
CC1CCC(NC(=O)c2ccc3c(c2)S(=O)(=O)c2ccccc2C3=O)CC1 (stereo unspecified)	none
COCCN(C(=O)C1CCN(C(=O)c2ccccc2C)CC1)c1c(N)n(CC(C)C)c(=O)[nH]c1=O	none (no result: Fam108B counter)
Cc1cc(NC(=O)CC(C)C)c(=O)n(Cc2ccccc2F)c1	none
O=C(Nc1cccc(Br)c1)c1cc(S(=O)(=O)N2CCOCC2)cs1	none
COc1ccc(C(=O)NCCCNC(=O)c2ccccn2)cc1	none
CCCCN(C(=O)Cc1ccc(S(=O)(=O)N2CCOCC2)s1)c1ccccc1	none
Cc1ccc(S(=O)(=O)n2cccc2C)cc1	none
COC/C=C/C1=CC2=CC(=O)C(C)(OC(=O)c3cnc4ccccc4n3)C(=O)C2=CN1Cc1ccccc1 (stereo unspecified)	PP1 inh 23 | PP1 confirm inactive | PP5 counter 15
N#C/C(C(=O)Nc1ccc(Cl)cc1)=C(/S)Nc1ccccc1	none
O=c1[nH]c(/C=C/c2ccccc2Cl)nc2ccccc12	PP1 inh 18 | PP1 confirm 25 | PP5 counter inactive
Cc1cc(N2C(=O)C(O)=C(C(=O)c3ccc(C)o3)C2c2cccc(Oc3ccccc3)c2)no1 (stereo unspecified)	PP1 inh 29.2 | PP1 confirm 28.6 | PP5 counter inactive
O=c1c2ccccc2nc(-c2ccccc2)n1O	none
CCCOc1cccc(C2C(C(=O)c3ccc(C)o3)=C(O)C(=O)N2c2nc(C)c(C(C)=O)s2)c1 (stereo unspecified)	PP1 inh 24.9 | PP1 confirm 32.0 | PP5 counter inactive
O=[N+]([O-])c1ccccc1/C=C/C=N/n1c(-c2ccc(Cl)cc2)n[nH]c1=S	PP1 inh 25 | PP1 confirm 28 | PP5 counter inactive
O=C1C(Cc2ccccc2)Nc2ncnc(N3CCc4ccccc4C3)c2N1Cc1ccc(Br)cc1 (stereo unspecified)	PP1 inh 19.9 | PP1 confirm inactive | PP5 counter inactive
CN([C@@H](Cc1ccc(OS(=O)(=O)c2cccc3cnccc23)cc1)C(=O)N1CCN(c2ccccc2)CC1)S(=O)(=O)c1cccc2cnccc12	PP1 inh 29 | PP1 confirm 20 | PP5 counter inactive
CC1(c2ccccc2)CC(C)(C)N2C(=O)C(=O)c3cccc1c32 (stereo unspecified)	PP1 inh 24 | PP1 confirm 18 | PP5 counter inactive
CN(CCC#N)C(=O)COC(=O)C1c2ccccc2Oc2ccccc21	none
CCOc1ccc(NC(=NCc2ccc3c(c2)OCO3)SC2CC(=O)N(c3ccc(C(=O)O)cc3)C2=O)cc1 (stereo unspecified)	PP1 inh 19.3 | PP1 confirm inactive | PP5 counter inactive
O=C(O)CCn1c(SCCc2ccccc2)nc2ccccc21	none
CC1(C)Cc2cccc(OCC(=O)Nc3cccnc3)c2O1	none
COc1cc2[nH]c(=O)n(CCC(=O)N3CCc4ccccc4C3)c(=O)c2cc1OC	none
CCOCCOc1cccc(C(=O)NC(c2ccccc2)c2ccccc2)c1	none
CCOc1ccc(NC(=NCc2ccc3c(c2)OCO3)SC2CC(=O)N(c3ccc(OCC)cc3)C2=O)cc1 (stereo unspecified)	none
COc1ccc2cc(C3=CCCCC3)ncc2c1	none (no result: Fam108B counter)
Cc1ccc(N2CC(C(=O)OCC(=O)NNC(=O)c3ccccc3)CC2=O)cc1 (stereo unspecified)	PP1 inh 35 | PP1 confirm inactive | PP5 counter inactive
Cc1cccc(NC(=O)C2C(C(=O)O)C3C=CC2C32CC2)c1C (stereo unspecified)	none
